# Reference: PubChem BioAssay AID624351 (Southern Research Specialized Biocontainment Screening …, 2012)
# Out of some 2,400 compounds screened, about 1,400 (58%) were called active. So high a share suggests a set chosen from earlier hits. The list shows a part of the results. Values without a mark were called inactive.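 How the source made its calls: active means inhibition of 30% or more at any tested dose; inconclusive means primary hits over the limit that were never retested; inactive means the rest.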
# Assay: ADP Hunter readout inhibition without MgcRacGAP – biochemical, coupled enzyme counter-screen, artefact control for MgcRacGAP inhibitor project, dose response (AID 624351);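 further: signal is the ADP detection kit reading of free GDP without any GAP enzyme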;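 on inhibition: 0% = median positive control wells and 100% = median negative control wells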
# Details: fluorescence, no MgcRacGAP; series mostly up to 80 µM
Structure (SMILES),IC50,inhibition
Oc1ccc(N2CCN(C(=S)NCCc3ccccc3)CC2)cc1,32.2 µM (active),
CCN(CC)c1ccc(NC(=O)COC(=O)Cc2ccsc2)cc1,42.9 µM (active),
Cc1nonc1C(=O)N/N=C/c1ccc(O)cc1O,72 µM (active),
CCC(c1nnnn1Cc1ccccc1)N1CCN(c2ccc(OC)cc2)CC1 (stereo not given),inactive,
Cn1c(=O)c2c([nH]c(=S)n2CCCc2ccccc2)n(C)c1=O,11.4 µM (active),
COc1ccc(NC(=O)NS(=O)(=O)c2ccc(C)cc2)cc1OC,25.5 µM (active),
O=C(NC(=S)N1CCN(c2ccc(O)cc2)CC1)c1ccco1,38.7 µM (active),
COc1cc(/C=N/n2cnnc2)ccc1OC(=O)c1cccnc1,inactive,
COc1ccc(/C=N/n2c(-c3n[nH]c4c3CCC4)n[nH]c2=S)cc1OC,61.5 µM (active),
CN(C)C(=S)N=c1ssc(=S)n1Cc1cccnc1,inactive,
C#CCOCCOCCOCCNc1nc(N2CCN(C(=O)C([C@@H](C)O)n3cc([C@@H](N)CCCCN)nn3)CC2)nc(N2CCN(C(=O)[C@H](CO)n3cc([C@@H](N)C(C)C)nn3)CC2)n1 (stereo not given in full),inactive,
COc1cc(/C=C/C(=O)OCC(=O)N2CCCc3ccccc32)ccc1O,27.8 µM (active),
COc1ccc(-n2nc3c(c2NC(=O)CCCCl)CSC3)cc1,inactive,
COc1ccc2nc(C)cc(SCC(=O)N/N=C/c3ccc(O)c(O)c3)c2c1,28 µM (active),
Cc1cc(/C=N/Nc2ccc([N+](=O)[O-])cn2)c(C)n1-c1ccc(C(=O)O)cc1,inactive,
COc1cc(/C=N/NC(=O)c2cc(C)oc2C)ccc1O,49.8 µM (active),
Cc1cc(NC(=O)CN2CCC(C)CC2)no1,inactive,
OC1CCN(C(=S)Nc2ccc(Nc3ccccc3)cc2)CC1,36.5 µM (active),
CC(=O)Nc1cccc(NC(=O)c2cccc(-c3ccc(O)cc3)c2)c1,59.1 µM (active),
COc1ccc(CN(C)CCc2ccccn2)c(OC)c1OC,inactive,
CSC1=NN(c2ccccc2)CN(c2ccccc2)N1C,72.1 µM (active),
Cc1ccccc1N1C(S)=C(C#N)C(=O)NC1c1cccs1 (stereo not given),inactive,

Structure (SMILES),IC50,inhibition
COc1cc(CNCc2cc(OC)c(OC)c(OC)c2)cc(OC)c1,inactive,
CCOC(=O)c1sc2nc(CSc3ccccc3)nc(N3CCCN(C)CC3)c2c1C,inactive,
COc1cccc(OC)c1OCCCCN1CCCC1,inactive,
CC(OC(=O)CCN=C1NS(=O)(=O)c2ccccc21)C(=O)Nc1ccc(N(C)C)cc1 (stereo not given),50.9 µM (active),
CC(=O)Nc1ccc(S(=O)(=O)Nc2ccc(Nc3ccccc3)cc2)cc1,80.7 µM (active),
C=CCn1c(SCC(C)=O)nnc1-c1cc(-c2ccccc2)sc1N,50.1 µM (active),
Cc1ccc(C2C=NN(c3ccccc3)C2=O)cc1 (stereo not given),78.2 µM (active),
CC(=O)c1c(Nc2ccc3c(c2)OCCO3)oc(C)cc1=O,77.3 µM (active),
C=CCc1cc(Cl)ccc1OCCNCCN1CCOCC1,inactive,
CC(C)(c1ccccc1)c1ccc(OCC(O)CNC2CCN(Cc3ccccc3)CC2)cc1 (stereo not given),inactive,
Clc1ccccc1-c1nc(/C=N/N2CCOCC2)c2ccccn12,44 µM (active),
N#Cc1ccccc1OCCCN1CCC(Cc2ccccc2)CC1,inactive,
Oc1ccc(/C=N/NC(=S)NCCN2CCOCC2)c(O)c1,20.9 µM (active),
COc1cc(/C=N/N=C2/NC(=O)C(c3ccccc3)S2)ccc1O (stereo not given),41.6 µM (active),
O=C(c1cccc(Cl)c1)N1CCN(C2CCCCC2)CC1,inactive,
CCOc1cc(C=NNC(=O)CCCC(=O)NN=Cc2ccc(O)c(OCC)c2)ccc1O,55.2 µM (active),
S=c1[nH]nc2sc3ccccc3n12,32.3 µM (active),
COC(=O)CC1SC(=O)NC1=Nc1ccc(O)cc1 (stereo not given),60.2 µM (active),
CCC(CC)NCc1ccc2c(c1)c1ccccc1n2CC,inactive,
O=C(CN1CCN(c2ccc(O)cc2)CC1)Nc1ccccc1C(=O)NCCc1ccccc1,32.9 µM (active),
Nn1c(=S)[nH]c2sc3c(c2c1=O)CCCC3,67.3 µM (active),
Fc1ccc(CNCc2ccccc2Cl)cc1,inactive,

Structure (SMILES),IC50,inhibition
COc1cc(C2C(=O)c3ccccc3C2=O)ccc1O,20.4 µM (active),
O=C(CN1CCN(Cc2ccccc2)CC1)Nc1ccc(F)c(F)c1,inactive,
O=S(=O)(O)c1cc(O)c2ccc(Nc3ccccc3)cc2c1,inactive,
Cc1cccc(N2C(S)=C(C#N)C(=O)NC2c2ccco2)c1 (stereo not given),inactive,
COc1cc(CN2CCN(Cc3ccc(C(F)(F)F)cc3)CC2)cc(OC)c1OC,inactive,
COc1cc(/C=C2\SC(=Nc3ccccc3)NC2=O)cc(Cl)c1O,82 µM (active),
COc1ccc(OC(=O)C2CC(=O)N(c3ccc(C)cc3)C2)cc1 (stereo not given),inactive,
Cc1ccc(NC(=O)CCC(=O)N/N=C/c2ccc(O)cc2O)cc1,61.8 µM (active),
CCc1nnc(NC(=O)CSCc2cc(=O)n3ccsc3n2)s1,inactive,
O=[N+]([O-])/C=C/c1ccc2c(ccn2Cc2ccccc2)c1,inactive,
CC1=C/C(=C(/c2cc(C)c(O)c(Br)c2)c2ccccc2S(=O)(=O)O)C=C(Br)C1=O,62.4 µM (active),
Nc1nc2c(s1)CCc1ccccc1-2,48.5 µM (active),
NS(=O)(=O)c1ccc(CCNCC(=O)N2CCC(Cc3ccccc3)CC2)cc1,inactive,
O=C1CSC(=Nc2ccc(O)cc2)N1c1ccc(O)cc1,56.7 µM (active),
Clc1cccc(N/N=C/c2ccc(N3CCOCC3)s2)c1,59.7 µM (active),
CN(C)CCCNCC(=O)c1c(-c2ccccc2)n(C)c2ccccc12,,-1.7% [at 10 µM]
Cc1nc(S/C(=C\c2ccc(-c3ccc(C(=O)O)c(Cl)c3)o2)C(=O)O)n[nH]1,inactive,
COc1cc(/C=N/NC(=O)c2cnccn2)ccc1O,25.9 µM (active),
COc1ccccc1/C=C(/C(=O)OCC(=O)Nc1ccc(N(C)C)cc1)c1ccccc1,66.3 µM (active),
CN(C)CCCC1Sc2ccccc2Sc2ccccc21 (stereo not given),inactive,
C/C(=N/Nc1ccc(C(=O)O)cc1)c1ccc2c(c1)Nc1ccccc1S2,51.3 µM (active),
N#CC1=C(N)NC(=S)C(C(N)=O)C1c1ccc([N+](=O)[O-])cc1 (stereo not given),inactive,

Structure (SMILES),IC50,inhibition
COc1cc(/C=N/NC(=O)CCc2ccccc2)ccc1O,29.9 µM (active),
CCCC(=O)NC(=S)Nc1cccc2c(O)cccc12,46.4 µM (active),
CCOc1cc(/C=N/N2CCN(Cc3ccccc3)CC2)ccc1O,78.5 µM (active),
Nc1ccc(OCCc2ccccc2)cc1,37.5 µM (active),
CC(=O)C1=C(O)C(=O)N(c2ccc(O)cc2)C1c1ccccc1[N+](=O)[O-] (stereo not given),inactive,
O=C(c1ccccc1)N1CCN(C2CCCCC2)CC1,inactive,
O=C(CCC(=O)Nc1ccc(F)cc1)N/N=C/c1ccc(O)cc1,71.3 µM (active),
CCCS(=O)(=O)N1CCN(CC2CC3C=CC2C3)CC1 (stereo not given),inactive,
CN(C)c1ccc(/C=N/N2CCN(Cc3ccccc3Cl)CC2)cc1,71 µM (active),
Oc1cc(Br)ccc1C=Nc1ccc(N2CCCCC2)cc1,4.33 µM (active),
Oc1ccc(Cl)cc1N=Cc1sc2ccccc2c1Cl,21.4 µM (active),
C=C1c2cccc(O)c2C(O)=C2C(=O)[C@]3(O)C(O)=C(C(N)=O)C(=O)[C@@H](N(C)C)[C@@H]3[C@@H](O)[C@H]12,inactive,
COc1cc(CNc2ccc3[nH]c(=O)[nH]c3c2)ccc1OCc1c(F)cccc1Cl,inactive,
CC1CCN(CC(=O)Nc2ccc(S(=O)(=O)NC3CC3)cc2)CC1,inactive,
CCN(CC)c1ccc(/C=N/NC(=O)c2ccoc2C)cc1,inactive,
O=C(CNCc1ccco1)Nc1ccc(Oc2ccccc2)cc1,inactive,
COc1cc(/C=C(\C#N)C(=O)Nc2ccc3c(c2)OCCO3)ccc1O,32.5 µM (active),
Cc1cc(C)c(S(=O)(=O)Nc2ccc(O)cc2)c(C)c1,68.4 µM (active),
COc1cccc(CNCc2ccco2)c1O,inactive,
CS/C(=N\S(=O)(=O)c1cccs1)NC(=O)CSc1nc2ccccc2s1,inactive,
COCCNCc1nc2sc(C)c(-c3ccccc3)c2c(=O)[nH]1,inactive,
COc1cc(/C=N\NC(=O)CC(=O)NCCc2ccccc2)ccc1O,29.2 µM (active),

Structure (SMILES),IC50,inhibition
CCOc1cc(/C=N/NC(=O)CSc2cccc3cccnc23)ccc1O,36.7 µM (active),
CC1=NN(c2ccc(C(=O)O)cc2)C(=O)/C1=C\c1ccc(OC(=O)c2cccs2)cc1,inactive,
Oc1ccc(NCc2ccc(OCc3ccccc3)cc2)cc1,inactive,
CCOc1cc(/C=C2\CN(C)C/C(=C\c3ccc(O)c(OCC)c3)C2=O)ccc1O,43.5 µM (active),
O=C(O)c1ccc2c(c1)[C@@H]1C=CC[C@@H]1[C@H](c1ccccn1)N2,inactive,
CN(C)C(=S)N=c1ssc(=S)n1Cc1ccccc1,inactive,
COc1ccc(CCNc2nc(=S)[nH]c3cc(OC)c(OC)cc23)cc1OC,inactive,
COc1ccc(NCc2nnc(SCC(=O)Nc3ccccc3OC)o2)cc1,inactive,
O=C(O)c1cccc2cccc(-c3c4ccc(=O)c(O)c-4oc4c(O)c(O)ccc34)c12,inactive,
C=CCSC1=NC(=O)/C(=C/c2cccs2)S1,inactive,
Oc1ccc(-c2csc(-c3cccnc3)n2)cc1O,11 µM (active),
Nc1cc(Cc2ccccc2)ccc1O,24.1 µM (active),
CS(=O)(=O)C1=NSC2=NC(=O)/C(=C\c3ccc(OC(=O)c4ccco4)c(Br)c3)C(=N)N21,inactive,
COc1ccc(/C=N/Nc2ncnc3sc4c(c23)CCCC4)cc1O,69.1 µM (active),
COc1ccc(NS(=O)(=O)c2cccc(C(=O)NN=Cc3ccc(O)c(OC)c3)c2)cc1,inactive,
C=CCc1cc(C)ccc1OCCCn1ccnc1,inactive,
COc1ccc(/C=N/N2CCN(C)CC2)cc1O,42.6 µM (active),
CCOc1cc(/C=N/NC(=O)C(C)Sc2ccccn2)ccc1O (stereo not given),44.5 µM (active),
CCN1C(=O)/C(=C2/C=Cc3cc(C)ccc3N2CC)N(C)C1=S,50.7 µM (active),
COc1ccc(Br)cc1CN1CCC(N2CCCC2)CC1,inactive,
Cc1ccc(C)c(S(=O)(=O)N2CCN(CC(=O)N3CCc4ccccc4C3)CC2)c1,inactive,
O=[N+]([O-])c1cnc(Sc2ccncn2)c([N+](=O)[O-])c1,inactive,
